TNAP act mid DEA: human TNAP activation, intermediate phosphate acceptor; P05186; purified TNAP, CDP-star luminescence, 100 mM DEA, 30 min; stronger effect = higher value; scale: 0 levamisole-inhibited, 1 vehicle-only enzyme; activation factor at 20 µM; 64,000 tested, under 10 active;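 active = activation factor of at least 2 at 20 µM, relative to controls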
Target sequence (P05186 whole entry, looked up): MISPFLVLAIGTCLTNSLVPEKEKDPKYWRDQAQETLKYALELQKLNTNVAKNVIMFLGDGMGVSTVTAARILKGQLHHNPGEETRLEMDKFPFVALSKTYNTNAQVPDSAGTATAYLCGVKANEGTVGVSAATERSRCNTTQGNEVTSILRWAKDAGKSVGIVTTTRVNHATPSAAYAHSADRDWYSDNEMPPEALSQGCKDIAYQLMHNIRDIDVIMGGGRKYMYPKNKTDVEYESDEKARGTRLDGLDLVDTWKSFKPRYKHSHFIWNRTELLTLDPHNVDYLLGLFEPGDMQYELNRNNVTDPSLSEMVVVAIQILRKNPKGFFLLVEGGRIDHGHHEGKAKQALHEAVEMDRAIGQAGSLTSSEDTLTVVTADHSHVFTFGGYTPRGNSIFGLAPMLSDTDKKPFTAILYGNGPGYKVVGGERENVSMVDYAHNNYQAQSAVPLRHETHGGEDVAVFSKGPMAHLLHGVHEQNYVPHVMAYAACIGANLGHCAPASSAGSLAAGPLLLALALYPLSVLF
PLAP activator: activators of human placental alkaline phosphatase; P05187; 96,000 tested, 1.2% active; activation fold at 20 µM; purified PLAP enzyme, luminescent substrate read-out; stronger effect = higher value; in the data active = activation fold above about 2
E coli WT exp: blocks growth of wild type E. coli BW25113; AID 710; OD600 absorbance; growth inhibition, % at 100 µM; 98,000 tested, 0.15% active;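 active = growth inhibition above about 50% at one test dose, limit read from the data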;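 also: growth measured after 20 h incubation at 37 °C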
HePTP inhibitor: human HePTP phosphatase inhibition; recombinant HePTP phosphatase activity, OD absorbance; 110,000 tested, 0.64% active; P35236; AID 521; inhibition, % at 20 µM; in the data active = inhibition above about 50%
Numbers stand for hits. Compounds with a hit are over-represented: about 1.3% of the library has one in this group of screens.

Results for OC(COc1ccc2c(c1)CCC2)CN1CCN(c2ccccc2F)CC1 (configuration not stated) ?
TNAP act mid DEA: inactive; PLAP activator: inactive; E coli WT exp: inactive; HePTP inhibitor: inactive

How did CSc1nc(N)nc(SCC(=O)C23CC4CC(CC(C4)C2)C3)c1C#N do in these assays?
TNAP act mid DEA: inactive; E coli WT exp: inactive; HePTP inhibitor: inactive

How did COc1ccc(NC(=O)CN(C2CCCCC2)S(C)(=O)=O)cc1OC do in these assays?
TNAP act mid DEA: inactive; PLAP activator: inactive; E coli WT exp: inactive; HePTP inhibitor: inactive

Results for Fc1ccc(NC(=S)Nc2ccc(F)c(Cl)c2)cc1Cl ?
PLAP activator: inactive; E coli WT exp: 89

Results for CCn1c(COc2ccccc2C)nnc1SCC(=O)NC1CCCC1 ?
TNAP act mid DEA: inactive; PLAP activator: inactive; E coli WT exp: inactive; HePTP inhibitor: inactive

Results for CCCCNS(=O)(=O)c1ccc2nc(SCC(=O)c3ccccc3OC)[nH]c2c1 ?
PLAP activator: 2.2; E coli WT exp: inactive

What do the screens show for `CN1CCN(c2nc(-c3cccnc3)nc3ccccc23)CC1`?
TNAP act mid DEA: inactive; PLAP activator: inactive; E coli WT exp: inactive; HePTP inhibitor: inactive

How did COc1cc(OC)cc(-c2nnc(Nc3nc4c(F)cccc4s3)o2)c1 do in these assays?
TNAP act mid DEA: inactive; PLAP activator: 2.6; E coli WT exp: inactive; HePTP inhibitor: inactive

Results for CCC(Sc1nc(C)cc(C)n1)C(=O)O (configuration not stated) ?
TNAP act mid DEA: inactive; PLAP activator: inactive; E coli WT exp: inactive; HePTP inhibitor: inactive

How did Cc1cc(C)c2c(n1)nn1c(NCCCn3ccnc3)cc(C)nc21 do in these assays?
TNAP act mid DEA: inactive; PLAP activator: 2.5; HePTP inhibitor: inactive

What do the screens show for `CCCCNS(=O)(=O)c1ccc2nc(SCC(=O)Nc3sccc3C#N)[nH]c2c1`?
TNAP act mid DEA: inactive; PLAP activator: inactive; E coli WT exp: inactive; HePTP inhibitor: inactive

Results for COc1cccc(NC(=O)COc2ccc3ccccc3c2)c1 ?
HePTP inhibitor: inactive

How did CN(C1=NC(=O)S/C1=C\c1ccc([N+](=O)[O-])cc1)c1ccc(O)cc1 do in these assays?
HePTP inhibitor: 56

What do the screens show for `Cc1ccc(S(=O)(=O)NCc2nnc(NC(=O)c3ccc(Br)cc3)s2)cc1`?
HePTP inhibitor: 58

Results for COc1ccc(/C(CC2(O)C(=O)Nc3ccccc32)=N\O)cc1 (configuration not stated) ?
TNAP act mid DEA: inactive; PLAP activator: inactive; E coli WT exp: inactive; HePTP inhibitor: inactive

Results for Cc1ccc2[nH]c(=O)c(C3C(C#N)=C(N)Oc4c3ccc3cccnc43)cc2c1 (configuration not stated) ?
PLAP activator: 2.2; E coli WT exp: inactive

What do the screens show for `COC(=O)C1=C(C)NC(C)=C(C(=O)OC)C1c1cc2cc(C)ccc2[nH]c1=O`?
TNAP act mid DEA: inactive; PLAP activator: inactive; E coli WT exp: inactive; HePTP inhibitor: inactive

How did CCOc1ccc2nc(NC(=O)c3cc(C)cc(C)c3)sc2c1 do in these assays?
HePTP inhibitor: inactive

How did O=C(O)c1cc(-c2ccc(/C=C/c3cc(C(F)(F)F)[nH]c(=O)n3)o2)ccc1Cl do in these assays?
HePTP inhibitor: 65

What do the screens show for `Nc1ncnc2nc(SCCc3ccccc3)[nH]c12`?
TNAP act mid DEA: inactive; PLAP activator: 2; HePTP inhibitor: inactive

What do the screens show for `O=C(COc1ccccc1CNCc1ccccc1)Nc1ccccc1`?
PLAP activator: 2.6; E coli WT exp: inactive

How did O=C(Nc1cccc(-c2nnn(CC(=O)N3CCc4ccccc4C3)n2)c1)C1CCC1 do in these assays?
TNAP act mid DEA: inactive; PLAP activator: 2.3; E coli WT exp: inactive; HePTP inhibitor: inactive

How did Nc1nc(Nc2cccc(F)c2)nc2ccccc12 do in these assays?
TNAP act mid DEA: inactive; PLAP activator: inactive; E coli WT exp: 63; HePTP inhibitor: inactive

What do the screens show for `COc1ccc(-c2nc3cnccn3c2Nc2ccc3c(c2)OCO3)cc1`?
TNAP act mid DEA: inactive; PLAP activator: inactive; E coli WT exp: inactive; HePTP inhibitor: inactive

Results for CCC1(CC)Nc2ccccc2C(=O)N1c1ccc(NC(C)=O)cc1 ?
TNAP act mid DEA: inactive; PLAP activator: inactive; E coli WT exp: inactive; HePTP inhibitor: inactive

Results for O=C(COc1ccc2ccccc2c1)Nc1cccc(Br)c1 ?
HePTP inhibitor: 70

Results for Cc1ccc(N2C(=O)NC(=O)/C(=C/c3ccc(-c4ccc(F)cc4)o3)C2=O)cc1 ?
HePTP inhibitor: inactive

What do the screens show for `CC1CCN(C(=O)CCNC(=O)Cn2cnc3sc4c(c3c2=O)CCCC4)CC1`?
PLAP activator: 2.1; E coli WT exp: inactive

What do the screens show for `COc1ccc([N+](=O)[O-])cc1CSc1nc2ccc(N3C(=O)c4ccccc4C3=O)cc2s1`?
HePTP inhibitor: inactive

Results for Cc1ccc(C)c(N2CCN(C(=O)Cc3cn(C)c4ccccc34)CC2)c1 ?
PLAP activator: inactive; E coli WT exp: inactive

Compound activity from PubChem.
